The values that follow come from PubChem BioAssay AID624040 (The Scripps Research Institute Molecular Screening Center, 2012).

The structures appear in SMILES notation. The whole screen tested about 360,000 compounds, of which about 2,100 (0.58%) were called active.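 Rule for the calls: active = inhibition above a per-plate cutoff, the mean of that plate's test compounds plus 3 SD (cut at about 27% in these data); inactive = the rest.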 Many of the other results were omitted from the sample, so actives are more common in it than they were.

For orientation: inhibition means the relative decrease from the control value, in per cent.

For this test, the target named is Muscarinic acetylcholine receptor M5 (Homo sapiens) (UniProt P08912). Nature of the test: human M5 muscarinic receptor antagonists, primary screen, CHO cells, Fluo-8 calcium fluorescence (AID 624040).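 Note: 0% = acetylcholine EC80 with DMSO and 100% = DMSO without agonist.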 As to conditions: CHO-hM5 cells, ACh EC80, at 3 µM, active compounds read high.
Sequence of Muscarinic acetylcholine receptor M5 (Homo sapiens) (P08912 whole entry, looked up): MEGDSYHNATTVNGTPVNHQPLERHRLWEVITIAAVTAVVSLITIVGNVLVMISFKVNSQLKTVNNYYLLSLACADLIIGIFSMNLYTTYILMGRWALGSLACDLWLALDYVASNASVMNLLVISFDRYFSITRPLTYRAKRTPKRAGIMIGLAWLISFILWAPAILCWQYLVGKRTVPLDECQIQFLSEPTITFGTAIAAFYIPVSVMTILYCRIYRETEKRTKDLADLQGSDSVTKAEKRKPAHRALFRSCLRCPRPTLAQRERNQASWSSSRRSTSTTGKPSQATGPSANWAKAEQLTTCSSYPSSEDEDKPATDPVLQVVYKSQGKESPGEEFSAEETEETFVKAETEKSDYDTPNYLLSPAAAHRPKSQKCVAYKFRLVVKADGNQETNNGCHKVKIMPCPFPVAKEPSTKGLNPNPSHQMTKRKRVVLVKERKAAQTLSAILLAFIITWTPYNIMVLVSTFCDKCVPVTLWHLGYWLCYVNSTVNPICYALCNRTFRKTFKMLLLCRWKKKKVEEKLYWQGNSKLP
As to `CC[N+]1(C)CCCC(OC(=O)C(O)(c2ccccc2)c2ccccc2)C1` (stereo not given), the inhibition was 98.3% (active).

For the compound `Nc1ccc(C(=O)N/N=C2/CN3CCC2CC3)cc1`, the inhibition was 6.34% (inactive).

For the compound `CC1C2Cn3c(nc4ccccc43)C1N(C)O2` (stereo not given), the inhibition is 0.97% (inactive).

Regarding `COc1ccc(C2C=C(C)Oc3c2c(=O)oc2ccccc32)cc1OC` (stereo not given), the inhibition was 2.6% (inactive).

In the case of `CC1CCCN1CCC(C(N)=O)(c1ccccc1)c1ccccc1` (stereo not given), the inhibition was 99.5% (active).

Regarding `CCn1cc(CN2CCCC(C(=O)c3cccc(C(F)(F)F)c3)C2)cn1` (stereo not given), the inhibition was 12.4% (inactive).

Take `O=c1c2ccccc2nc(/C=C/c2ccco2)n1-c1ccccc1O`: the inhibition was 3.76% (inactive).

Consider `CC1CCCCN1Cc1cccnc1` (stereo not given), for which the inhibition was 12.5% (inactive).

For the compound `CCCC[N+]1(C)C2CC(OC(=O)C(CO)c3ccccc3)CC1C1OC12` (stereo not given), the inhibition was 73.3% (active).

For `Cc1ncoc1C(=O)NCC1=C(c2cccc3ccccc23)C[C@@H]2CC[C@H]1N2Cc1ccco1`, the inhibition is -3.17% (inactive).

In the case of `Oc1cc2c(cc1CN1CCN(c3ccccc3)CC1)OCO2`, the inhibition was 15.7% (inactive).

In the case of `CNC(=S)N/N=C1\C2CN3CCN(C2)CC1(c1ccccc1)C3`, the inhibition was 3.28% (inactive).

As to `Cc1ccc(-c2nn(CCC#N)cc2C(=O)O)cc1C`, the inhibition was 1.31% (inactive).

`COc1ccc2c(c1O)-c1cccc3c1[C@@H](C2)N(C)CC3`: the inhibition is -4.83% (inactive).

As to `CCCCCCCCCCCCn1ccc(=N)cc1`, the inhibition is 33.9% (active).

`CCCC(C)n1[nH]c(=O)c2c1NC(=O)CSC2c1ccc(OC)c(OC)c1` (stereo not given): the inhibition was 7.43% (inactive).

For the compound `COC(=O)C[C@H]1CC[C@H]2NC[C@@H](O)COC[C@@H]2O1`, the inhibition was 7.66% (inactive).

Regarding `CCOC(=O)C1(c2ccccc2)CCN(CC(O)c2ccc(NC(C)=O)cc2)CC1` (stereo not given), the inhibition is 11.2% (inactive).

`O=C(Cc1ccccc1)N1CCN(C2CCCCCC2)CC1`: the inhibition was 0.09% (inactive).

With `COC1=CC=C2[C@H]3Cc4ccc(OC)c5c4[C@@]2(CCN3C)C1O5` (stereo not given in full), the inhibition was -5.74% (inactive).
